Measurements: PubChem BioAssay AID1159580 (chemical genetic matrix, 2015)
“And” between values parts separate entries of the source, which are not always exact repeats. Equal entries are not always repeated. Screen size: about 5,500 compounds; about 2,000 (36%) were called active. About 18% were inconclusive and are not listed. Rule as the data show it: active = normalized growth mostly below about 0.91 (no sharp cut-off); inconclusive = no clear call, values can overlap the other calls; inactive = mostly above about 0.92. The list shows a part of the results.

Test: chemical genetic growth profiling, strain panel (AID 1159580);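 also: tested at 20 µM; growth read once vehicle control cultures reached saturation at 30 °C; 1 = growth at the plate median or of vehicle wells; lower values mean less growth of the strain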
Conditions: S. cerevisiae deletion strains, growth OD

Measured: normalized growth

Cn1c(=O)[nH]c2ncn(C)c2c1=O
inactive: locus YAL013W, strain DEP1, stronger effect = lower value 1.01 | locus YAL021C, strain ccr4, stronger effect = lower value 1.06 | locus YAL026C, strain drs2, stronger effect = lower value 0.985 | locus YAL030W, strain snc1, stronger effect = lower value 0.981 | locus YAL040C, strain CLN3, stronger effect = lower value 0.958 | locus YBL061C, strain skt5, stronger effect = lower value 0.99 | locus YBR009C, strain hhf1, stronger effect = lower value 0.995 | locus YBR021W, strain FUR4, stronger effect = lower value 1.04 | locus YBR023C, strain chs3, stronger effect = lower value 1 | locus YBR171W, strain sec66, stronger effect = lower value 0.95 | locus YBR229C, strain ROT2, stronger effect = lower value 1.01 | locus YBR231C, strain swc5, stronger effect = lower value 0.962 | locus YBR279W, strain paf1, stronger effect = lower value 0.993 | locus YCL011C, strain gbp2, stronger effect = lower value 0.966 | locus YCL016C, strain dcc1, stronger effect = lower value 1.03 | locus YCL029C, strain bik1, stronger effect = lower value 0.996 | locus YCL061C, strain MRC1 (second series), stronger effect = lower value 1.01 | locus YCL061C, strain MRC1, stronger effect = lower value 0.995 | locus YCL069W, strain vba3, stronger effect = lower value 0.968 | locus YCR088W, strain abp1, stronger effect = lower value 0.966 | locus YDL005C, strain med2, stronger effect = lower value 0.962 | locus YDL035C, strain GPR1, stronger effect = lower value 1.02 | locus YDL040C, strain nat1, stronger effect = lower value 0.962 | locus YDL074C, strain BRE1, stronger effect = lower value 1.05 | locus YDL101C, strain DUN1, stronger effect = lower value 1.01 | locus YDL134C, strain PPH21, stronger effect = lower value 1.02 | locus YDL185W, strain tfp1, stronger effect = lower value 0.996 | locus YDL192W, strain arf1, stronger effect = lower value 0.993 | locus YDR001C, strain nth1, stronger effect = lower value 0.968 | locus YDR069C, strain doa4, stronger effect = lower value 0.949 | locus YDR101C, strain arx1, stronger effect = lower value 1 | locus YDR137W, strain rgp1, stronger effect = lower value 0.988 | locus YDR150W, strain NUM1, stronger effect = lower value 1.02 and 0.997 | locus YDR159W, strain sac3, stronger effect = lower value 0.939 | locus YDR162C, strain NBP2, stronger effect = lower value 1 | locus YDR195W, strain ref2 0.95 | locus YDR297W, strain sur2, stronger effect = lower value 0.959 | locus YDR318W, strain mcm21, stronger effect = lower value 0.992 | locus YDR334W, strain swr1, stronger effect = lower value 0.975 | locus YDR335W, strain msn5, stronger effect = lower value 0.978 | locus YDR363W, strain ESC2, stronger effect = lower value 1.01 | locus YDR388W, stronger effect = lower value 0.989 | locus YDR392W, strain spt3, stronger effect = lower value 0.937 | locus YDR502C, strain sam2, stronger effect = lower value 0.993 | locus YEL003W, strain gim4, stronger effect = lower value 0.972 | locus YEL037C, strain rad23, stronger effect = lower value 0.968 | locus YEL061C, strain CIN8 (second series), stronger effect = lower value 0.959 | locus YEL061C, strain CIN8, stronger effect = lower value 1.01 | locus YER002W, strain NOP16, stronger effect = lower value 1.01 | locus YER015W, strain faa2, stronger effect = lower value 0.98 | locus YER016W, strain bim1, stronger effect = lower value 0.967 | locus YER110C, stronger effect = lower value 0.996 | locus YER111C, strain swi4, stronger effect = lower value 0.98 | locus YER155C, strain BEM2 (second series), stronger effect = lower value 0.959 | locus YER155C, strain BEM2, stronger effect = lower value 1.02 | locus YER167W, strain BCK2, stronger effect = lower value 1.01 | locus YFR010W, strain ubp6, stronger effect = lower value 0.962 | locus YGL078C, strain dbp3, stronger effect = lower value 0.989 | locus YGL086W, strain mad1, stronger effect = lower value 1 | locus YGL167C, strain pmr1, stronger effect = lower value 0.982 | locus YGL173C, strain kem1, stronger effect = lower value 0.97 | locus YGL227W, strain vid30, stronger effect = lower value 0.967 | locus YGL240W, strain doc1, stronger effect = lower value 0.958 | locus YGL248W, strain PDE1, stronger effect = lower value 1.01 | locus YGL253W, strain hxk2, stronger effect = lower value 0.958 | locus YGR078C, strain PAC10, stronger effect = lower value 1.02 and 0.978 | locus YGR135W, strain pre9, stronger effect = lower value 0.992 | locus YGR229C, strain SMI1, stronger effect = lower value 1.02 | locus YGR252W, strain gcn5, stronger effect = lower value 0.981 | locus YHR013C, strain ard1, stronger effect = lower value 0.986 | locus YHR027C, strain rpn1, stronger effect = lower value 0.98 | locus YHR030C, strain SLT2, stronger effect = lower value 1 | locus YHR079C, strain IRE1 (second series), stronger effect = lower value 0.987 | locus YHR094C, strain hxt1, stronger effect = lower value 0.992 | locus YHR129C, strain ARP1, stronger effect = lower value 1.02 | locus YHR142W, strain chs7, stronger effect = lower value 0.987 | locus YHR200W, strain rpn10, stronger effect = lower value 0.993 | locus YIL066C, strain RNR3, stronger effect = lower value 1.01 | locus YIL073C, strain SPO22, stronger effect = lower value 1 | locus YIL125W, strain kgd1, stronger effect = lower value 0.994 | locus YIR030C, strain dcg1, stronger effect = lower value 1 | locus YJL092W, strain hpr5, stronger effect = lower value 0.971 | locus YJL095W, strain BCK1 (second series), stronger effect = lower value 0.973 | locus YJL095W, strain BCK1, stronger effect = lower value 1.02 | locus YJL115W, strain asf1, stronger effect = lower value 0.969 | locus YJL129C, strain trk1, stronger effect = lower value 0.967 | locus YJL134W, strain LCB3, stronger effect = lower value 1 | locus YJL154C, strain vps35, stronger effect = lower value 0.969 | locus YJL164C, strain tpk1, stronger effect = lower value 1 | locus YJL166W, strain qcr8, stronger effect = lower value 0.972 | locus YJL168C, strain set2, stronger effect = lower value 0.99 | locus YJL187C, strain SWE1 (second series), stronger effect = lower value 1.01 | locus YJL187C, strain SWE1, stronger effect = lower value 0.986
